# PLK1 PBD inh: qHTS for Inhibitors of PLK1-PDB (polo-like kinase 1 - polo-box domain): Primary Screen; Plk1 PBD binding of FITC phosphopeptide, fluorescence polarization; actives 2.8% (n = 360,000); Potency, µM, without a hit: max response, negative = inhibition, hits mostly inhibitors; Serine/threonine-protein kinase PLK1 (Homo sapiens), P53350; note: series mostly up to about 57 µM; nearly all actives have a fitted effect of over 65% in size
# Target sequence (P53350 whole entry, looked up, the tested form may be a part): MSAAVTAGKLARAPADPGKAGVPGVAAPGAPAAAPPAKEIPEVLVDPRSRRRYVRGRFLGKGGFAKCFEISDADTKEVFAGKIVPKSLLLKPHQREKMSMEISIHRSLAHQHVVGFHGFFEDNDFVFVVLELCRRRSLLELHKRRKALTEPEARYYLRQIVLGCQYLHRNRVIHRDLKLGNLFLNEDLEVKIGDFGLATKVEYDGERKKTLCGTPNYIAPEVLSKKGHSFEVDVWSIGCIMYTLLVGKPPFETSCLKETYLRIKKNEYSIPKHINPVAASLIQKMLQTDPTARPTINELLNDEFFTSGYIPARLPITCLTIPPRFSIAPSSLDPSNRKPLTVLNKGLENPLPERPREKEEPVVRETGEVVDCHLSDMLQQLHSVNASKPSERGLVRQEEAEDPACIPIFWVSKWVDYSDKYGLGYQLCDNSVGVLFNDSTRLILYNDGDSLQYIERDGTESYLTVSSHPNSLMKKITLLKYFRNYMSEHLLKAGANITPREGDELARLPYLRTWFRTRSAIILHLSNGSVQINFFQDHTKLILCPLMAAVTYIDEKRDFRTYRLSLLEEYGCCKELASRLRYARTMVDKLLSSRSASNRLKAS
# DT40 TDP1 no CPT: qHTS for Inhibitors of human tyrosyl-DNA phosphodiesterase 1 (TDP1): qHTS in cells in absence of CPT. DT40 Tdp1-/- hTDP1 cells, no CPT, ATP luminescence, 48 h. Potency, µM (highest dose often 46.2 µM), inactives show top-dose activity change, negative = growth inhibition, actives largely listed as inhibitors. actives 15% (n = 420,000). AID 686978, 2013; note: nearly all actives have a fitted effect of over 55% in size
#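 No-CPT arm: Tdp1-/-;hTDP1 DT40 cells (400/well) plus compounds, incubated ≥48 hr at 37 °C. Readout CellTiter-Glo luminescence.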
# TDP1 cell CPT: qHTS for Inhibitors of human tyrosyl-DNA phosphodiesterase 1 (TDP1): qHTS in cells in presence of CPT | chicken DT40 Tdp1-/-;hTDP1 cells + 20 nM CPT, ATP luminescence, 48 h | Potency, µM (titrated, usually from 46.2 µM), for the others: top-dose activity change, negative = growth inhibition, usual class: inhibitors | actives 12% (n = 420,000) | AID 686979, 2013; note: nearly all actives have a fitted effect of over 55% in size
#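 Chicken DT40 Tdp1-/- cells stably complemented with human TDP1 were seeded at 400 cells/well in medium containing 20 nM camptothecin, exposed to pin-transferred compounds, and grown at 37 °C for at least 48 hr. Viability was read as ATP luminescence.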
# TDP1 inh: qHTS Assay for Inhibitors of Tyrosyl-DNA Phosphodiesterase (TDP1); recombinant TDP1, AlphaScreen DNA substrate cleavage; Potency, µM (highest dose often 130 µM), for the others: at the top dose activity change, negative = inhibition, hits mostly inhibitors; actives 0.28% (n = 350,000); AID 485290, 2010; note: nearly all actives have a fitted effect of over 40% in size
#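 Compounds were preincubated with Tdp1 (1 nM final) for 15 min at room temperature before substrate (15 nM final) started a 5 min reaction; beads (10 ug/ml final) were then added for 10 min before AlphaScreen detection.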
# VDR inhibitor: Inhibitors of the vitamin D receptor (VDR): qHTS; actives 0.93% (n = 400,000); Potency, µM, inactives show max response, negative = inhibition, most hits filed as inhibitors; VDR-SRC2-3 peptide fluorescence polarization, 2 h
#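 Fluorescence polarization assay measuring small-molecule disruption of VDR binding to the coregulator peptide SRC2-3. Compounds were pin-transferred (23 nl) into the reagent mix and incubated 2 h at room temperature before reading.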
# GCN5L2 inh: qHTS Assay for Inhibitors of GCN5L2; GCN5L2 HAT assay, ThioGlo1 CoA-SH fluorescence; AID 504327, 2011; actives 0.21% (n = 390,000); Potency, µM (top dose mostly 58.9 µM), inactives show at the top dose activity change, negative = inhibition, actives largely listed as inhibitors
#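 Free CoA generated was detected with ThioGlo1 (50uM) fluorescence at Ex340nm/Em540nm, read immediately and after 20 min at room temperature. Enzyme, 20 nM in HEPES pH 7.5 buffer, saw compounds 15 min before adding 75uM H3(1-25) peptide and 70uM acetyl-CoA.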
# The depositor's hits bear a star; ? = inconclusive; · = no result given. Most compounds without a hit are left out; they make up all but 18% or so of the library. Calls come from the whole dose curve; as a rule, active = well fitted curve in the direction sought with a large enough effect; inconclusive = small, poorly fitted or top-dose-only effect, or another doubt; inactive = no such curve, though single readings can be large; an effect the other way counts as inactive or inconclusive. % is set by controls: 0 for no effect and ±100 for the full control effect; potency is the fitted concentration of half-maximal effect.
SMILES,PLK1 PBD inh,DT40 TDP1 no CPT,TDP1 cell CPT,TDP1 inh,VDR inhibitor,GCN5L2 inh
CCOc1ccccc1NC(=O)N1c2ccccc2Sc2ccccc21,·,26µM*,?,·,-7%,-5%
CCOC(=O)[C@H]1NN=C(C(=O)OC)[C@@H]1c1ccccc1,38µM*,-10%,-14%,3%,?,-3%
CC(=C/c1ccccc1)/C=N/Nc1nc(N2CCCCC2)nc(N2CCCCC2)n1,-7%,?,-26%,0%,-27%,-2%
Cc1cc(C)n2c(SCC(=O)Nc3cccc(S(N)(=O)=O)c3)nnc2n1,-5%,-20%,2%,0%,-11%,-1%
CC(=O)/C(C#N)=C1\NC(=O)C(Cc2ccccc2C)S1 (stereo not drawn),-11%,2.3µM*,?,·,5%,-6%
O=C(c1noc2c1CCCCC2)N1CCN(C(c2ccccc2)c2ccccc2)CC1,-2%,21µM*,13µM*,·,-6%,·
CS(=O)(=O)N1CCC(Oc2cccc(C(=O)NCCCC3CCCC3)c2)CC1,-7%,21µM*,?,·,1%,·
CC(C(=O)NC1CCCC1)N(C(=O)Cn1nnc(-c2ccc(F)cc2)n1)c1ccccc1F (stereo not drawn),-9%,23µM*,23µM*,·,-3%,-8%
Cc1csc2nc(COC(=O)c3ccccc3NC(=O)COc3ccccc3F)cc(=O)n12,·,?,?,4%,0%,14%
Cc1ccc(C(=O)c2cn(Cc3cccc(C)c3)c3nc(C)ccc3c2=O)cc1,·,21µM*,?,2%,-8%,-2%
Cc1cc(C)c(CSc2nnc(C)n3c2cc2occc23)c(C)c1,·,21µM*,18µM*,5%,-7%,-7%
Nc1ccccc1N1CCN(C(=O)c2ccccc2)CC1,-8%,-7%,-21%,2%,-1%,2%
CCOC(=O)c1ccc(N2C(=O)c3[nH]nc(-c4ccc(OC)cc4)c3C2c2ccccc2Cl)cc1 (stereo not drawn),·,23µM*,18µM*,2%,-21%,-8%
COc1cccc(S(=O)(=O)N2CCN(c3nc(-c4cccs4)nc4ccccc34)CC2)c1,·,10µM*,14µM*,0%,17%,·
Cc1cccc(C(O)c2ncc(-c3cccc(C(F)(F)F)c3)[nH]2)c1C (stereo not drawn),3%,?,?,·,·,·
N#CCCn1c(=O)c(-c2ccc(Cl)cc2)nc2cnc(N3CCNCC3)nc21,·,?,7.3µM*,·,-2%,?
COc1ccc(-c2nc3ccccc3n2Cc2ccccc2)cc1,-2%,8.2µM*,18µM*,-2%,3%,-10%
O=C(CCC1CCCCC1)NCc1cccs1,-1%,2%,-8%,-5%,-7%,4%
Cc1ccc2c(c1)C1(C=CC(=O)C=C1)CC(=O)N2C,·,·,·,7%,-10%,·
CC1CCCCN1S(=O)(=O)c1ccc(C(=O)Nc2ccccc2-c2nc3ccccc3[nH]2)cc1 (stereo not drawn),-6%,15µM*,21µM*,3%,-14%,2%
O=C(Cn1c2[n+](c3ccc(C(F)(F)F)cc31)CCCCC2)Nc1ccc(Br)cc1,0%,5%,5%,7%,7%,-5%
Cc1cccc(/C=N/n2c(COc3ccccc3)n[nH]c2=S)c1,24µM*,0%,-3%,·,-7%,-6%
COc1ccc(-c2cc(C(=O)N(C)Cc3ccccc3F)c3ccccc3n2)cc1OC,-2%,18µM*,?,4%,3%,-2%
CCSc1nnc(NC(NC(C)=O)(C(F)(F)F)C(F)(F)F)s1,-5%,1%,-3%,5%,5%,2%
CCC(c1nc2ccccc2[nH]1)n1c(-c2ccc3ccccc3c2)nc2ccccc21 (stereo not drawn),-1%,?,?,·,·,·
SMILES,PLK1 PBD inh,DT40 TDP1 no CPT,TDP1 cell CPT,TDP1 inh,VDR inhibitor,GCN5L2 inh
CCc1ccc(NC(=O)C(=O)NCCc2sc(-c3ccc(OC)c(OC)c3)nc2C)cc1,·,·,·,-1%,12%,1%
CCNC(=S)Nc1ccc(Cl)c(C(F)(F)F)c1,-14%,23µM*,-95%,-6%,-6%,2%
O=C(CNC(=O)c1cccnc1)c1ccc(F)cc1,·,8%,-2%,·,·,·
Cc1ccc(-c2nnc(SCC(=O)c3ccc(Cl)cc3)n2-c2ccccc2)cc1,·,8.2µM*,4.6µM*,-5%,-3%,-12%
COc1ccc(NC(=O)C(c2ccncc2)n2c(=O)c(-c3ccco3)nc3ccccc32)cc1 (stereo not drawn),-13%,23µM*,?,·,·,·
Cc1cc(C)c2nc(SCC(=O)Nc3ccccc3N3CCOCC3)c(C#N)cc2c1,30µM*,?,?,·,-8%,·
Cc1ccc(Cn2c(C)nc3ccc([N+](=O)[O-])cc3c2=O)cc1,-8%,21µM*,18µM*,·,-20%,-5%
O=C(COc1ccc(Cl)cc1)Nc1ccc2[nH]ncc2c1,-1%,21µM*,?,·,0%,1%
Nc1c(NCCN2CCOCC2)c2ccccc2oc1=O,-10%,9.2µM*,5.2µM*,4%,7%,?
CCN(C(=O)Cn1ncc2c(=O)oc3ccc(C)cc3c21)c1cc(OC)ccc1OC,·,?,?,6%,-8%,-9%
CC(C)[C@@H]1Cc2[nH]n(C)c(=O)c2[C@H](c2ccc(F)cc2)O1,-2%,-1%,3%,·,·,·
CCc1ccc(-c2csc(NC(=O)c3cccnc3)n2)cc1,-9%,16µM*,?,8%,-2%,2%
CNC(=S)N(Cc1cccs1)Cc1cc2cc(OC)ccc2[nH]c1=O,-4%,?,?,1%,-8%,-7%
CC(=O)NC(CC(=O)OCC(=O)N1CCc2ccccc21)c1ccccc1 (stereo not drawn),-8%,9%,10%,·,6%,-9%
Cc1ccc(CC(=O)NO)cc1,·,-16%,?,·,·,·
